HttQ103 aggreg = mutant huntingtin aggregation inhibition. PC12 HttQ103-GFP aggregates, Acumen cytometry, 40 h. Potency, µM (titrated, usually from 46.1 µM), for the others: at the highest dose activity change, negative = inhibition, hits mostly inhibitors. 220,000 tested, 1.1% active. AID 1688; further: on the % scale 0 is the no-effect control and ±100 the full control effect; nearly all actives have a fitted effect of over 60% in size
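Aggregate formation scored by laser-scanning cytometer (488 excitation, 500–530 emission) in lysed PC12 cells expressing Q103-GFP after 100 nM tebufenozide induction; library tested in dose series, with ATPLite reagent added in the multiplex.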
HPGD block = inhibitors of human 15-hydroxyprostaglandin dehydrogenase (HPGD). P15428. purified HPGD, NADH fluorescence kinetic, PGE2 substrate. Potency, µM, inactives show top-dose activity change, negative = inhibition, usual class: inhibitors. 150,000 tested, 4.3% active. AID 894; active means well fitted inhibition curve with a large enough effect, not every such curve was filed as active; inconclusive means small, poorly fitted or top-dose-only effect, or another doubt; inactive means no such curve, though single readings can be large or run the other way; further: on the % scale 0 is the no-effect control and ±100 the full control effect
Target sequence (P15428 whole entry, looked up): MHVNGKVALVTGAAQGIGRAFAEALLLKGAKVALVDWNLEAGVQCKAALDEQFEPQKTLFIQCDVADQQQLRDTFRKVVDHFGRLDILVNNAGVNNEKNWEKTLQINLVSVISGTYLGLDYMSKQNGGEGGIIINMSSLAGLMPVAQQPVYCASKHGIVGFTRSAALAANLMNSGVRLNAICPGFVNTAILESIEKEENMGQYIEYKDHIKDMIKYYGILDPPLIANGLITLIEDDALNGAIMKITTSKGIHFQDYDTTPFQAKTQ
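NADH formation kinetics: reaction with 30 uM PGE2 and 1 mM NAD+ (final), 20 nM enzyme, Tris-HCl pH 8 with Tween 20, after 15 min compound preincubation at room temperature. Fluorescence change, last versus first of five reads.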
ALDH1A1 inh = blocks purified human ALDH1A1 activity; Purified ALDH1A1, NADH fluorescence, propionaldehyde substrate; Potency, µM (top dose mostly 75.3 µM), for the others: at the highest dose activity, negative = inhibition, hits mostly inhibitors; 220,000 tested, 7.3% active; active means well fitted inhibition curve with a large enough effect, not every such curve was filed as active; inconclusive means small, poorly fitted or top-dose-only effect, or another doubt; inactive means no such curve, though single readings can be large or run the other way;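 further: plate controls were no enzyme wells and a reference inhibitor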
HTT ATP protect = cytoprotection in Huntington HTT-Q103 PC12 cell model; PC12 HTT-Q103 induced, cytoprotection, ATP luminescence, 40 h; Potency, µM (doses to about 56.4 µM), for the others: cytoprotection (ATP increase), actives largely listed as activators; 230,000 tested, 0.14% active; further: % of control where 0% means no effect; nearly all actives have a fitted effect of over 45% in size
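Readout: ATPlite luminescence (ATP level). Model: stable PC12, inducible Htt exon1 Q103-GFP. Inducer: tebufenozide, 100 nM final. Compounds: dose series. No G418 in medium.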
LMNA splice mod = changes lamin A minigene splicing in HeLa cells. Potency, µM (titrated, usually from 46.1 µM), for inactives: at the top dose ratio change, negative = inhibition, usual class: inhibitors. 200,000 tested, 0.01% active. HeLa LMNA splicing GFP/RFP minigene ratio, 48 h. AID 1487; active means well fitted inhibition curve with a large enough effect in the signal ratio, with a control signal flat, not every such curve was filed as active; inconclusive means small, poorly fitted or top-dose-only effect, or effect the other way, or a change in a side signal; the % refers to the signal ratio; further: on the % scale 0 is the no-effect control and ±100 the full control effect
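Read-out is the ratio of GFP to DsRed2 object intensity, acquired by 488 nm laser-scanning cytometry on HeLa lamin A-EGFP minigene reporter cells. Compound incubation 48 hrs at 37 °C in Opti-MEM with 2% FBS; DMSO 0.5% final.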
* hit, by the source's call; u = inconclusive; x = no result shown; [ ] = dose if it differs, or a comment. The list is not random: actives were taken first. Their share in the collection is about 8.8%. Unless noted, the call rests on the fitted dose curve; in most records, active means well fitted curve in the direction sought with a large enough effect; inconclusive means small, poorly fitted or top-dose-only effect, or another doubt; inactive means no such curve, though single readings can be large; an effect the other way counts as inactive or inconclusive. Potency means the concentration at half of the fitted maximal effect.

SMILES	HttQ103 aggreg	HPGD block	ALDH1A1 inh	HTT ATP protect	LMNA splice mod
CCOc1ccc(N2C(=O)/C(=C\c3cccs3)C(=O)NC2=S)cc1	16%	x	18µM*	16%	-18%[46 µM]
CN1[C@@H]2CC[C@H]1CC(O[C@@H](c1ccccc1)c1ccc(Cl)cc1)C2 (some centres not stated)	x	-4%	5%	-80%	x
CN(C)/C=c1\sc2c(C#N)cc(C(=O)c3ccc(Br)cc3)n2c1=O	-11%	-12%	2µM*	-17%[10 µM]	4%
CCOc1ccccc1OCCCCN1CCCC1	-17%	-8%	22µM*	4%	-2%
CCCCn1c(O)c(C=NC2CC3CCC2(C)C3(C)C)c(=O)[nH]c1=O (configuration not stated)	13µM*	-12%	-5%	5%[10 µM]	u
CCSC(=O)Cl	x	-9%	u	-10%	x
Nc1nc2c(ncn2[C@@H]2O[C@H](CO)[C@@H](O)[C@@H]2O)c(=[SH+])[nH]1.O=[N+]([O-])c1ccc(O)[c]([Hg])c1	x	0.025µM*	0.05µM*	x	x
O=C(c1ccc2c(c1)ncn2-c1ccc(F)cc1F)N1CCC2(CC1)OCCO2	-8%	x	u	-74%	x
C=C(C)[C@H]1Cc2c(ccc3c2O[C@H]2COc4cc(OC)c(OC)cc4[C@@H]2C3=O)O1	x	x	x	-41%[1.9 µM]	x
C=CC(=O)OCC	x	-4%	8%	-3%	x
C=C1C/C(=C\C)C(=O)O[C@@H]2CCN3CC=C(COC(=O)[C@]1(C)O)[C@H]23	x	x	x	-37%	x
CCC(C)C(=O)OC1C(O)C2C(CN3CC(C)CCC3[C@]2(C)O)C2C[C@]34O[C@@]5(O)C(OC(=O)C(C)(O)CC)CCC3(C)C5C(OC(C)=O)C(OC(C)=O)C4[C@@]21O (some centres not stated)	x	-2%	14%	1.4µM*	x
Cc1nc2cc(C(=O)N3CCC4(CC3)OCCO4)ccc2n1-c1ccc(Br)cc1	10%	8.9µM*	u	-1%	5%
COc1cc(CC2C(=O)N(C)C(=O)N(C)C2=O)ccc1OCc1ccccc1	6%	-11%	u	-17%	3%
COc1cc(C=C2C(=O)NC(=O)NC2=O)ccc1O	-13%[9.22 µM]	x	19µM*	1%[10 µM]	x
O=c1[nH]c(=S)n(C2CC2)c(O)c1/C=N/Nc1ccccc1	9%	-18%	3.2µM*	1%[10 µM]	u
CCOc1ccc(N2C(=O)NC(=O)/C(=C/c3cnc(SC)nc3)C2=O)cc1	-22%	x	u	-44%	12%[46 µM]
CC(=O)Nc1ccc(S(=O)(=O)NC(CC(=O)N2CCC3(CC2)OCCO3)C(C)C)cc1 (configuration not stated)	9%	3%	4%	7%[10 µM]	10%
C=C(C)CN1C(=O)C(O)(CC(=O)c2ccc3c(c2)OCCO3)c2ccccc21 (configuration not stated)	8%	-5%	11µM*	-12%[0.074 µM]	3%
C=CCN1C(=O)C2(C(C(=O)OCC)=C(N)Oc3ccccc32)C2=C1CCCC2=O (configuration not stated)	-8%	-6%	4µM*	3%	-12%
O=C(CN1CCCCC1)c1ccccc1Cl	-3%	-18%	13µM*	10%[10 µM]	-3%
CCOC(=O)N1CCN(Cc2ccccc2F)CC1	9%	-1%	14µM*	13%[0.074 µM]	7%
CCN1C[C@@]2(COC)[C@H](O)C[C@H](OC)[C@@]34[C@@H]5C[C@@]6(O)[C@H](OC(=O)c7ccccc7)[C@H]5[C@@](OC(C)=O)([C@H]([C@@H](OC)[C@H]23)[C@H]14)[C@H](O)[C@@H]6OC	x	x	x	-7%	x
COc1cc2c(cc1OC)[C@]13CC[N@+]4(C)CC5=CCO[C@H]6CC(=O)N2[C@@H]1C6[C@@H]5C[C@]34O (some centres not stated)	x	-1%	16%[13.5 µM]	x	x
O=C(O)CCn1cc(C=C2C(=O)NC(=S)NC2=O)c(-c2cccc(Cl)c2)n1	2%[9.22 µM]	x	3.5µM*	-3%[10 µM]	x
CC[C@@H]1[C@@H]2Cc3ccc(O)cc3[C@@]1(CC)CCN2C	x	-2%	6%[13.5 µM]	20%[10 µM]	x
O=S(=O)(Nc1nccs1)c1ccc([As](=O)(O)O)cc1	x	-9%	-2%[13.5 µM]	17%[10 µM]	x
OC[C@H]1CCCN2CCCC[C@@H]12	x	x	x	8%	x
COc1cccc(-c2cc(C(F)(F)F)n3nc(C(=O)N4CCC5(CC4)OCCO5)cc3n2)c1	-2%	11µM*	13µM*	-14%	-1%
Fc1ccc(C(OCCN2CCN(C/C=C/c3ccccc3)CC2)c2ccc(F)cc2)cc1	x	x	-14%	-174%	x
